The values below come from PubChem BioAssay.

Where “and” joins values, the source holds several entries; their conditions need not be identical. Identical values can stand only once. Calls of active or inactive are those of the source.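 How the source made its calls, unless noted: active means compounds killing one labelled cell type while sparing the other, by normalised counts and ratio limits, not self-fluorescent; inactive means the rest.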

Test [1] can be described thus: differential killing of epithelial or mesenchymal cells, primary screen, imaging, PC-3E GFP, TEM4-18 mCherry, co-culture (AID 1345086).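 On all read-outs here: cells exposed to compound for 72 h before imaging.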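 On red/green cell ratio (normalised): normalised mesenchymal count divided by normalised epithelial count so high means epithelial killing.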 Particulars: imaging cell counts, at 1 µM; for red/green cell ratio (normalised): actives lie on both sides, counts scaled to control wells, 1 = unselective.
Test [2] is described as follows: viability rescue of complex I mutant cybrids, primary screen, cell-based, galactose medium, ATP luminescence (AID 1645843;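 active means z-score of at least 1.8 in each of two replicates, scored against plate mean and spread of sample wells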;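 further: positive z means more ATP and so rescue of galactose-driven cybrid death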). To be noted: complex I mutant cybrid cells, 72 h, stronger effect = higher value.
Test [3] is described as follows: polyglutamine-triggered caspase-3 activation inhibitors, cell-based (AID 1583). Particulars: polyglutamine-induced caspase-3 activation, cell assay; stronger effect = higher value;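 tested at 10 µM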.
The nature of test [4]: suppressors of polyQ aggregation in yeast, 75Q-TubU reporter (AID 1593). To be noted: Yeast 75Q polyglutamine aggregation reporter.
The nature of test [5]: inhibitors of mitochondrial cytochrome c release, biochemical, purified mitochondria (AID 1603).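 Further: mouse liver mitochondria challenged with calcium chloride; signal normalized to the plate average as 100%.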 Particulars: stronger effect = lower value.
A short description of test [6]: liver-stage malaria parasite growth inhibition, primary screen, cell-based, HepG2, luciferase luminescence, HepG2 viability (AID 624349; in the data active means parasite load remaining mostly below about 12%, no sharp cut-off; inactive means mostly above about 10%;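 further: 100% = mean of DMSO negative control wells on the same plate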). Particulars: P. berghei liver stage in HepG2, luciferase luminescence, concentration not given here; parasite load remaining: stronger effect = lower value; viability: measured here: HepG2 viability without parasites.
The mark [7] stands for this setting: measured here: epithelial PC-3E GFP cell survival.
[8] abbreviates: measured here: mesenchymal TEM4-18 mCherry cell survival.

In the case of `CN[C@@H]1[C@@H](O)[C@@H](O[C@@H]2[C@@H](O)[C@H](O[C@H]3O[C@H]([C@@H](C)NC)CC[C@H]3N)[C@@H](N)C[C@H]2N)OC[C@]1(C)O`, the red/green cell ratio (normalised) in test [1] is 0.92 (inactive). For the same molecule, the normalised cell number in test [1] (setting [7]) was 1.22; in test [1] (setting [8]), 1.13. For the same molecule, in test [2], the z-score is 0 (inactive).
For `NC(COCc1ccccc1)C(=O)O` (stereo not given), in test [3], the inhibition (commonly the relative decrease from the control value, in per cent) was 2.09%. In addition, the score in test [4] came out at 1.43. Further, the cytochrome c release ratio in test [5] was found to be 0.75. The red/green cell ratio (normalised) in test [1] was 0.87 (inactive). Moreover, the figures for the normalised cell number in test [1] (setting [7]) and in test [1] (setting [8]) were 1.19 and 1.04, respectively.
Turning to `C[N+]1(C)C2CC(OC(=O)[C@@H](CO)c3ccccc3)CC1C1OC12` (stereo not given in full), the inhibition in test [3] was 17.7%. In addition, the score in test [4] worked out at 1.45. The cytochrome c release ratio in test [5] was 0.94. In test [6], the parasite load remaining was 89.5% (inactive) and 73.4% (inactive); the viability (in general, the share of living cells, or the viability signal relative to a control) was 78.8% and 91.6%. Further, the red/green cell ratio (normalised) in test [1] was 1.4 (inactive). Also, in test [1] (setting [7]), the normalised cell number came out at 0.85. In addition, the normalised cell number in test [1] (setting [8]) was found to be 1.19.
For `CC(=O)N[C@@H]1[C@@H](C(O)[C@H](O)CO)O[C@](O)(C(=O)O)C[C@@H]1O` (stereo not given in full), the inhibition in test [3] came out at 7.5%. In test [4], this molecule registered a score of 1.07. Also, in test [5], the cytochrome c release ratio came to 0.26. In addition, the red/green cell ratio (normalised) in test [1] is 0.94 (inactive). Moreover, the results for the normalised cell number in test [1] (setting [7]) and in test [1] (setting [8]) were 1.19 and 1.12, respectively.
As to `CC1CCC2(OC1)OC1CC3C4CC[C@H]5C[C@@H](O)CC[C@]5(C)C4CC(=O)[C@]3(C)C1C2C` (stereo not given in full), the inhibition in test [3] came out at 11.6%. This molecule also showed a score in test [4] of 1.42. Besides, in test [5], the cytochrome c release ratio is 1.08. Moreover, in test [6], the parasite load remaining is 106% (inactive) and the viability stood at 69.7%. The red/green cell ratio (normalised) in test [1] was 1.26 (inactive). Moreover, the normalised cell number in test [1] (setting [7]) is 1.02. Further, the normalised cell number in test [1] (setting [8]) is 1.27.
For the molecule `CC1(C)C2CC[C@]3(C)C(C(=O)C=C4[C@H]5C[C@@](C)(C(=O)O)CC[C@]5(C)CC[C@]43C)[C@@]2(C)CC[C@@H]1O` (stereo not given in full), in test [3], the inhibition is -22.8%. Further, the score in test [4] worked out at 2.14. Also, the cytochrome c release ratio in test [5] was determined as 1.2. The red/green cell ratio (normalised) in test [1] is 1.07 (inactive). Besides, the normalised cell number in test [1] (setting [7]) was 1.03; in test [1] (setting [8]), 1.11.
Regarding `CC(=O)OCC(=O)[C@@]1(O)[C@H](C)CC2C3CCC4=CC(=O)C=C[C@]4(C)[C@@]3(F)[C@@H](O)C[C@@]21C` (stereo not given in full), the inhibition in test [3] was 52.6%. The same molecule registered a score in test [4] of 0.99. Besides, the cytochrome c release ratio in test [5] stood at 1.17. Besides, in test [6], the parasite load remaining was 140% (inactive) and the viability turned out to be 73.1%. Moreover, in test [1], the red/green cell ratio (normalised) is 1.26 (inactive). In test [1] (setting [7]), this molecule yielded a normalised cell number of 1.37. This molecule came in with a normalised cell number in test [1] (setting [8]) of 1.74.
On to `CC(C)CC(NC(=O)CCN)C(=O)O` (stereo not given), for which, in test [3], the inhibition came out at 1.74%. Also, the score in test [4] stood at 1.04. In addition, the cytochrome c release ratio in test [5] came to 1.04. In test [1], the red/green cell ratio (normalised) was 1.07 (inactive). In addition, the normalised cell number was 1.22 in test [1] (setting [7]) and 1.31 in test [1] (setting [8]).
As to `CCCCC(=O)O[C@]1(C(=O)CO)[C@@H](C)CC2C3CCC4=CC(=O)C=C[C@]4(C)[C@@]3(F)C(O)C[C@@]21C` (stereo not given in full), in test [6], the parasite load remaining was 94.9% (inactive) and the viability came out at 71%. Also, the red/green cell ratio (normalised) in test [1] is 1.42 (inactive). This molecule also had a normalised cell number in test [1] (setting [7]) of 0.8. Besides, the normalised cell number in test [1] (setting [8]) was determined as 1.14.
Take `C/C=C(/C)C(=O)O[C@@H]1[C@H](OC(C)=O)[C@@]2(CO)C(CC1(C)C)C1=CCC3[C@@]4(C)CC[C@H](O[C@@H]5O[C@H](C(=O)O)[C@@H](O[C@@H]6O[C@H](CO)[C@@H](O)[C@H](O)[C@H]6O)[C@H](O)[C@H]5O[C@@H]5O[C@H](CO)[C@@H](O)[C@H](O)[C@H]5O)[C@](C)(CO)C4CC[C@@]3(C)[C@]1(C)C[C@H]2O` (stereo not given in full): in test [6], the parasite load remaining was 66% (inactive) and the viability came out at 87.2%. Further, in test [1], the red/green cell ratio (normalised) is 0.77 (inactive). For the same molecule, the normalised cell number in test [1] (setting [7]) is 1.1. In addition, the normalised cell number in test [1] (setting [8]) was 0.85.
For the molecule `CC(=O)O[C@@H]1CC2C(C)(C)C(=O)C=C[C@]2(C)C2CC[C@@]3(C)[C@H](c4ccoc4)OC(=O)[C@H]4O[C@]43[C@@]21C` (stereo not given in full), the inhibition in test [3] was -6.23%. Moreover, the score in test [4] was determined as 0.97. The cytochrome c release ratio in test [5] worked out at 1.1. The parasite load remaining in test [6] was 2.66% (inactive). For the same molecule, in test [6], the viability was determined as 98.4%. Further, the red/green cell ratio (normalised) in test [1] is 1.12 (inactive). In addition, the normalised cell number was determined as 0.89 in test [1] (setting [7]) and 0.99 in test [1] (setting [8]).
